The text below walks through data of the antibiotic and cytotoxicity screens of Wong et al. (2023).

Among all 39,000 compounds or so, about 3,300 (8.5%) were called active. Many of the other results were omitted from the sample, so actives are more common in it than they were.

The subject of the test is HepG2. The test is described as follows: cytotoxicity call (relative viability < 0.9). To be noted: 10 µM.
With `CCc1c(C(=O)OC)nnn1-c1nonc1N`, the cytotoxicity call was “inactive”. With `CCC[C@@]1(CCc2ccccc2)CC(=O)[C@@H]([C@H](CC)c2cccc(NS(=O)(=O)c3ccc(C(F)(F)F)cn3)c2)C(=O)O1` the entry was “inactive”. For the compound `CO[C@H](CN(C)C(=O)Nc1ccc(C(F)(F)F)cc1)[C@@H](C)CN(Cc1ccccc1Cl)[C@@H](C)CO`, the cytotoxicity call was “inactive”. Turning to `C[C@@H]1CN([C@@H](C)CO)C(=O)c2cccc(NS(=O)(=O)c3cn(C)cn3)c2O[C@@H]1CN(C)S(=O)(=O)c1cccs1`, the cytotoxicity call is “inactive”. In the case of `O=C(O)CCCCCCC(=O)Nc1ccc([C@H]2O[C@@H](CSc3nc(-c4ccccc4)c(-c4ccccc4)o3)C[C@H](c3ccc([N+](=O)[O-])cc3)O2)cc1`, the cytotoxicity call is “inactive”. Under `CS(=O)(=O)Nc1ccc2c(c1)[C@@H]1C[C@@H](CC(=O)NCc3ccc(-c4ccccc4)cc3)O[C@@H](CO)[C@@H]1O2` stands “inactive”; under `C[C@H]1CN([C@@H](C)CO)C(=O)Cc2cc(NC(=O)Cn3cnnn3)ccc2O[C@@H]1CN(C)Cc1ccccc1`, “inactive”; under `CCOC(=O)C[n+]1ccccc1C`, “inactive”. With `C[C@@H]1CN([C@@H](C)CO)C(=O)c2cc(NC(=O)C3CCCCC3)ccc2O[C@@H](C)CCCCO[C@@H]1CN(C)Cc1ccc2c(c1)OCO2` the entry was “inactive”. With `C[C@H](CO)N1C[C@H](C)[C@@H](CN(C)Cc2ccc(C(=O)O)cc2)Oc2ccc(NS(=O)(=O)c3cn(C)cn3)cc2CC1=O` the entry was “inactive”.

Take `C[C@@H]1CN([C@H](C)CO)C(=O)c2cccc(NC(=O)Nc3ccc4c(c3)OCO4)c2O[C@H]1CN(C)Cc1ccc(C(F)(F)F)cc1`: the cytotoxicity call is “active”. With `C[C@@H]1CN([C@@H](C)CO)C(=O)c2cc(C#CC3(O)CCCC3)cnc2O[C@H]1CN(C)C(=O)CN(C)C` the entry was “inactive”. As for `C[C@@H]1CN([C@H](C)CO)C(=O)Cc2cc(NC(=O)Nc3cccc4ccccc34)ccc2O[C@@H]1CN(C)Cc1ccc(C(=O)Nc2ccccc2N)cc1`, the cytotoxicity call is “inactive”. With `CCc1nc2c(OCC(=O)c3ccc(Cl)cc3Cl)cccn2c1N(C)C(=O)COc1ccccc1` the entry was “active”; with `Cc1ccc(S(=O)(=O)Nc2ccc3c(c2)C(=O)N([C@H](C)CO)C[C@@H](C)[C@@H](CN(C)S(=O)(=O)c2ccc(C)cc2)OCCCC[C@@H](C)O3)cc1`, “inactive”.

For `CO[C@@H](CN(C)C(=O)Nc1ccc(C(F)(F)F)cc1)[C@H](C)CN(Cc1ccccc1Cl)[C@H](C)CO`, the cytotoxicity call is “inactive”. Under `COc1ccc(S(=O)(=O)N2C[C@H](O)COC[C@H]3O[C@@H](CC(=O)NCCCN(C)C)CC[C@@H]32)cc1` stands “inactive”. Regarding `C[C@@H]1CN([C@H](C)CO)C(=O)Cc2cc(NC(=O)Nc3ccc(F)cc3)ccc2O[C@@H]1CN(C)Cc1ccc(C(F)(F)F)cc1`, the cytotoxicity call is “active”.

Regarding `CNC[C@H]1Oc2cc(C#CC(C)(C)O)ccc2S(=O)(=O)N([C@H](C)CO)C[C@@H]1C`, the cytotoxicity call was “inactive”. For the compound `C[C@H](CO)N1C[C@H](C)[C@@H](CN(C)Cc2ccc3c(c2)OCO3)Oc2ncc(C#CCN(C)C)cc2C1=O`, the cytotoxicity call is “inactive”. With `Cc1ccc(S(=O)(=O)Nc2ccc3c(c2)C(=O)N([C@@H](C)CO)C[C@H](C)[C@@H](CN(C)Cc2ccc(Cl)c(Cl)c2)OCCCC[C@H](C)O3)cc1`, the cytotoxicity call is “active”.

Consider `Cc1noc(C)c1S(=O)(=O)Nc1ccc2c(c1)C(=O)N([C@@H](C)CO)C[C@H](C)[C@H](CN(C)C(=O)NC1CCCCC1)O2`, for which the cytotoxicity call was “inactive”. Regarding `COc1ccc(S(=O)(=O)Nc2ccc3c(c2)C(=O)N([C@@H](C)CO)C[C@@H](C)[C@@H](CN(C)Cc2ccc(-c4ccccc4)cc2)O3)cc1`, the cytotoxicity call was “active”. Under `Cc1noc(C)c1S(=O)(=O)Nc1ccc2c(c1)CC(=O)N([C@H](C)CO)C[C@@H](C)[C@H](CN(C)S(C)(=O)=O)O2` stands “inactive”. With `C[C@H](CO)N1C[C@H](C)[C@@H](CN(C)Cc2ccc(C(=O)Nc3ccccc3N)cc2)Oc2ccc(NC(=O)Nc3ccc(F)cc3)cc2CC1=O` the entry was “inactive”. With `CC(C)CC#Cc1ccc2c(c1)O[C@H](CN(C)C(=O)c1ccccn1)[C@H](C)CN([C@H](C)CO)S2(=O)=O` the entry was “inactive”.

In the case of `Cc1ccc(S(=O)(=O)Nc2ccc3c(c2)C(=O)N([C@@H](C)CO)C[C@@H](C)[C@@H](CN(C)Cc2ccc(Cl)c(Cl)c2)OCCCC[C@@H](C)O3)cc1`, the cytotoxicity call is “active”. Under `Cc1noc(C)c1NC(=O)N(C)C[C@H]1OCCCC[C@@H](C)Oc2ccc(NC(=O)CCC(F)(F)F)cc2C(=O)N([C@H](C)CO)C[C@@H]1C` stands “inactive”; under `Cc1cccc(OC[C@H](O)Cn2c(N3CCN(C)CC3)nc3c2c(=O)n(C)c(=O)n3C)c1`, “inactive”; under `Cc1noc(C)c1S(=O)(=O)N(C)C[C@H]1OCCCC[C@@H](C)Oc2ccc(NC(=O)Nc3ccc(F)cc3)cc2C(=O)N([C@@H](C)CO)C[C@H]1C`, “inactive”.

In the case of `C[C@@H]1CN([C@@H](C)CO)S(=O)(=O)c2ccc(-c3ccc(C(=O)N(C)C)cc3)cc2O[C@H]1CN(C)C(=O)C1CCOCC1`, the cytotoxicity call was “inactive”.

In the case of `O=c1c(-c2ccc(O)cc2)coc2cc(O[C@@H]3O[C@H](CO)[C@@H](O)[C@H](O)[C@H]3O)ccc12`, the cytotoxicity call was “inactive”. Under `COc1ccc(S(=O)(=O)N(C)C[C@H]2Oc3ccc(NC(=O)Cc4ccccc4)cc3CC(=O)N([C@@H](C)CO)C[C@@H]2C)cc1` stands “inactive”. Regarding `C[C@@H]1O[C@@H](OC[C@H]2O[C@@H](Oc3cc(O)c4c(c3)O[C@@H](c3ccc(O)cc3)CC4=O)[C@H](O)[C@@H](O)[C@@H]2O)[C@H](O)[C@H](O)[C@H]1O`, the cytotoxicity call is “inactive”. With `C[C@@H]1CN([C@@H](C)CO)C(=O)c2cc(NC(=O)Nc3cccc4ccccc34)ccc2O[C@@H](C)CCCCO[C@@H]1CN(C)Cc1ccncc1` the entry was “inactive”; with `CC(C)NC(=O)N(C)C[C@H]1OCCCC[C@@H](C)Oc2ccc(NC(=O)Nc3cccc4ccccc34)cc2C(=O)N([C@H](C)CO)C[C@@H]1C`, “inactive”.

As to `C[C@H](CO)N1C[C@H](C)[C@@H](CN(C)Cc2ccc(-c3ccccc3)cc2)Oc2ccc(NC(=O)Nc3ccc(C(F)(F)F)cc3)cc2CC1=O`, the cytotoxicity call is “active”. With `CS(C)(=O)=O` the entry was “active”; with `C[C@@H]1CN([C@H](C)CO)C(=O)c2cc(NC(=O)Nc3ccc(C(F)(F)F)cc3)ccc2O[C@H]1CN(C)Cc1ccc(-c2ccccc2)cc1`, “active”.

Consider `O=C(NCC(F)(F)F)[C@@H]1c2ccccc2C(=O)N(Cc2cc(C(F)(F)F)cc(C(F)(F)F)c2)[C@H]1c1ccc(CO)cc1`, for which the cytotoxicity call is “inactive”.

On to `C[C@@H]1CN([C@H](C)CO)C(=O)Cc2cc(NC(=O)NC3CCCCC3)ccc2O[C@@H]1CN(C)Cc1ccc(Cl)c(Cl)c1`, for which the cytotoxicity call was “active”. As for `COc1ccc(CN(C)C[C@@H]2OCCCC[C@H](C)Oc3ccc(NC(=O)Nc4ccc(OC)cc4)cc3C(=O)N([C@@H](C)CO)C[C@@H]2C)cc1`, the cytotoxicity call is “active”. With `C[C@@H]1CCCCO[C@@H](CN(C)S(=O)(=O)c2cn(C)cn2)[C@@H](C)CN([C@H](C)CO)C(=O)c2cc(N(C)C)ccc2O1`, the cytotoxicity call was “inactive”. Under `C[C@H](CO)N1C[C@H](C)[C@@H](CN(C)S(=O)(=O)c2ccc(Cl)cc2)Oc2ccc(NC(=O)C3CC3)cc2C1=O` stands “inactive”; under `COc1ccc(CN(C)C[C@@H]2OCCCC[C@H](C)Oc3ccc(NS(=O)(=O)c4ccccc4)cc3C(=O)N([C@H](C)CO)C[C@H]2C)cc1`, “inactive”; under `COc1ccc(S(=O)(=O)N(C)C[C@@H]2OCc3cnnn3CCCC(=O)N([C@H](C)CO)C[C@@H]2C)cc1`, “inactive”. For `CN([C@@H](Cc1ccc(OS(=O)(=O)c2cccc3cnccc23)cc1)C(=O)N1CCN(c2ccccc2)CC1)S(=O)(=O)c1cccc2cnccc12`, the cytotoxicity call was “inactive”. Under `C[C@@H]1CN([C@@H](C)CO)C(=O)c2cc(NS(=O)(=O)c3cn(C)cn3)ccc2O[C@@H](C)CCCCO[C@H]1CN(C)S(=O)(=O)c1cccs1` stands “inactive”; under `C[C@@H]1CN([C@@H](C)CO)C(=O)c2cc(NC(=O)CCCN(C)C)ccc2O[C@@H](C)CCCCO[C@@H]1CN(C)S(C)(=O)=O`, “inactive”. With `O=C(C[C@@H]1C=C[C@H](NC(=O)C2CCC2)[C@H](CO)O1)NCCCN1CCOCC1` the entry was “inactive”. Consider `C[C@@H]1CCCn2nncc2COCCNC1=O`, for which the cytotoxicity call was “inactive”. With `C[C@@H]1CN([C@@H](C)CO)C(=O)c2cc(NC(=O)NC3CCCCC3)ccc2O[C@@H](C)CCCCO[C@H]1CN(C)Cc1ccc(C(=O)O)cc1` the entry was “inactive”. Under `O=C1CN(S(=O)(=O)Cc2ccccc2)C[C@H]2[C@H](c3ccc(C#Cc4ccc(F)cc4)cc3)[C@@H](CO)N12` stands “inactive”; under `Cc1noc(C)c1S(=O)(=O)Nc1ccc2c(c1)C(=O)N([C@H](C)CO)C[C@H](C)[C@@H](CN(C)Cc1ccc(C(F)(F)F)cc1)OCCCC[C@H](C)O2`, “inactive”. With `C[C@@H]1CN([C@H](C)CO)C(=O)Cc2cc(NS(=O)(=O)c3cn(C)cn3)ccc2O[C@@H]1CN(C)CC1CCCCC1` the entry was “inactive”; with `CC[C@@H](C)NCCCCOc1ccc(Cl)cc1C(C)(C)C`, “active”; with `Cc1ccc(S(=O)(=O)Nc2cccc3c2O[C@H](CN(C)S(=O)(=O)c2cccs2)[C@H](C)CN([C@H](C)CO)C3=O)cc1`, “inactive”. In the case of `Cc1noc(C)c1NC(=O)N(C)C[C@@H]1Oc2ccc(NC(=O)CCCN(C)C)cc2C(=O)N([C@@H](C)CO)C[C@@H]1C`, the cytotoxicity call was “inactive”. As for `O=C(C[C@@H]1C[C@@H]2c3cc(NC(=O)NC4CCCC4)ccc3O[C@@H]2[C@@H](CO)O1)NCc1ccc2c(c1)OCO2`, the cytotoxicity call was “inactive”. With `COCC(=O)N1CC(=O)N2[C@H](C1)[C@@H](c1ccc(C#Cc3cccnc3)cc1)[C@@H]2CO` the entry was “inactive”; with `CC(=O)NCCCC[C@@H]1NC(=O)[C@@H]2C[C@H](C(=O)NCCCCCCNC(=O)CS)[C@H](c3ccc(O)cc3)N2C1=O`, “inactive”. With `COC(=O)[C@H]1CN(C)CCC1=O` the entry was “inactive”; with `Cc1ccc(S(=O)(=O)Nc2ccc3c(c2)CC(=O)N([C@@H](C)CO)C[C@H](C)[C@H](CN(C)Cc2ccc(C(F)(F)F)cc2)O3)cc1`, “inactive”; with `CN1C(=O)c2cc(NC(=O)Cc3cccs3)ccc2OC[C@@H]2O[C@@H](CC(=O)NCCc3ccncc3)CC[C@@H]21`, “inactive”. Consider `C[C@H](CO)N1C[C@H](C)[C@H](CN(C)Cc2ccccn2)Oc2ncc(C#Cc3ccc(F)cc3)cc2C1=O`, for which the cytotoxicity call is “inactive”.
